Compound activity deposited in PubChem BioAssay by several laboratories.
This is a sample that favours compounds with a hit; in the whole collection about 1.5% have one here.
CendR NRP1 mod = modulators of CendR peptide binding to NRP-1, primary screen, biochemical, fluorescence polarization, uHTS; FAM-RPARPAR peptide binding to NRP-1; inhibition, % at 25 µM; actives 0.85% (n = 360,000); AID 602438, 2012;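 active = inhibition or corrected inhibition above about 18%, plus a signal ratio from 0.5 to 1.5, limit read from the data, passing the limit was not always enough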
RAD52 inh = RAD52 DNA annealing inhibitors, primary screen, biochemical, FRET, single point, set 2 | actives 0.46% (n = 360,000) | recombinant RAD52 DNA annealing, FRET fluorescence | inhibition, % at 18.7 µM | DNA repair protein RAD52 homolog (Homo sapiens), P43351;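 active = every replicate showing at least 50% inhibition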
Glyco luc inh = increase of ERlucT glycosylation luciferase signal, primary screen, N-linked glycosylation inhibitor project, D54 ERlucT cells, luminescence, set 2; D54 ERlucT glycosylation luciferase reporter, 24 h; percent of 100 nM tunicamycin response; reporter increase, % at 12.5 µM; actives 0.23% (n = 360,000); AID 588692, 2011;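 active = mean luciferase reporter signal, scaled so untreated is 0 and the glycosylation-blocking control 100, at or above a set limit in every replicate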;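 also: luciferase carries N-glycosylation sites so blocking glycosylation raises the light; 0% = median of neutral control wells and 100% = median of 100 nM tunicamycin wells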
RAD54 branch = inhibitors of human RAD54 branch migration, primary screen, biochemical, fluorescence, single point | RAD54 Holliday junction branch migration, FAM/BHQ fluorescence | inhibition, % at 10.4 µM | actives 0.14% (n = 360,000) | AID 602329, 2012;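 active = mean normalized replicate activity at least 40 and at least half of replicates scoring 40 or more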;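 also: 0% = median of neutral control wells and 100% = median of positive control wells; inhibitors cause a drop in the FAM fluorescence signal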
Target sequence (Q92698 whole entry, looked up): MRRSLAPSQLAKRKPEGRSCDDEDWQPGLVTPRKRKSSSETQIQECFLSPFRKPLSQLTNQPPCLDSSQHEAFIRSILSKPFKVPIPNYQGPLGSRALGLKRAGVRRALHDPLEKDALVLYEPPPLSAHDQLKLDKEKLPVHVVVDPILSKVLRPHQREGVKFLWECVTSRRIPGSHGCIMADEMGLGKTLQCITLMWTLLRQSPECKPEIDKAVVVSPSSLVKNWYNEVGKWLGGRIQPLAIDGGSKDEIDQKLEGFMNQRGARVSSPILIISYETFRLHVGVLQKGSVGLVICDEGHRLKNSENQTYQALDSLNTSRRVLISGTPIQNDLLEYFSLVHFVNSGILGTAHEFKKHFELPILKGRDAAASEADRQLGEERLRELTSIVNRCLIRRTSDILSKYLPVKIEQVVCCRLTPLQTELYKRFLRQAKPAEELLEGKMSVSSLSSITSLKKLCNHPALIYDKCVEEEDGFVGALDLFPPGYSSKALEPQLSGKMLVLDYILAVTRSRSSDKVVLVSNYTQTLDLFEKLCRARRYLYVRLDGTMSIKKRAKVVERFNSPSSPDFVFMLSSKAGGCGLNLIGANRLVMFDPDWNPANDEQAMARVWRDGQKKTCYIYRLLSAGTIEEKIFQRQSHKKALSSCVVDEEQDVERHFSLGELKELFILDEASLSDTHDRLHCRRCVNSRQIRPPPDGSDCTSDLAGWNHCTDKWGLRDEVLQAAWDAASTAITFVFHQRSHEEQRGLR
miR122 inh = miR-122 Renilla sensor signal increase in Huh7, primary screen, miR-122 inhibitor project, cell-based, single point, plate reader; AID 602342, 2012; actives 0.3% (n = 340,000); Huh7 miR-122 Renilla luciferase sensor, 48 h; neutral wells = 0, positive control = 100; activation (reporter increase), % at 12.5 µM;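 active = mean replicate activation score at least 90 and every replicate individually at or above 90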;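 also: higher luciferase means less miR-122 activity so hits act as miR-122 inhibitors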
DNA FID counter = compounds displacing fluorescent DNA intercalator, primary screen, artefact control for HCV NS3 helicase inhibitor project, biochemical, FID fluorescence; DNA fluorescent intercalator displacement; inhibition, % at 7.9 µM; actives 0.17% (n = 290,000); AID 1845, 2009; in the data active = inhibition above about 37%;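 also: 0% = vehicle and 100% = reference compound; higher means more ethidium bromide displaced from hairpin DNA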
Active calls of the source: *; nt = no result shown; [ ] = another dose, or the depositor's remark.

SMILES	CendR NRP1 mod	RAD52 inh	Glyco luc inh	RAD54 branch	miR122 inh	DNA FID counter
Cc1cc(C)nc(NS(=O)(=O)c2ccc(NC(=O)COc3ccccc3F)cc2)n1	-12	-13	1	nt	nt	nt
Cc1cc(Br)cc2c(C(=O)Nc3c(C)n(C)n(-c4ccccc4)c3=O)cc(-c3cccs3)nc12	-18	nt	41*	nt	nt	-6
CCc1ccccc1NC(=S)N(CCCN(C)C)Cc1cc2cc3c(cc2[nH]c1=O)OCO3	7	15	-1	nt	nt	43*
CC=Cc1ccc2n(c1=O)C[C@@H]1[C@@H](CO)[C@H](C(=O)NCc3ccc4c(c3)OCO4)[C@H]2N1C(=O)C1CC1 (mixture of isomers)	nt	55*	nt	3	9[16.7 µM]	nt
CC(=NN(Cc1ccccc1)c1ccccc1)c1ccccc1	22*	-6	-3	nt	nt	nt
C[C@@H]1CN([C@H](C)CO)S(=O)(=O)c2ccc(-c3cccc(C#N)c3)cc2O[C@H]1CN(C)C(=O)c1ccncc1	nt	21	nt	-22	-3[16.7 µM]	nt
O=C(COC(=O)Cc1cccs1)NCc1ccc(F)cc1	25*	-9	1	1	-2	-4
Cc1ccccc1OC1C(=O)N(Cc2ccc3c(c2)OCO3)C1c1sccc1C (configuration not stated)	2	nt	-11	nt	158*	-4
Cc1cccc(NS(=O)(=O)c2cc3c4c(c2)CCC(=O)N4CCC3)c1	-16	-4	-1	nt	181*	nt
C=CC[C@]1(C(=O)N(C)C)COC(c2ccc(OCCCO)cc2)=N1	nt	-2	nt	1	nt	nt
CO[C@H]1CN(C)C(=O)c2ccc(NS(=O)(=O)c3cccc(C)c3)cc2OC[C@H](C)NC[C@@H]1C	nt	-7	nt	nt	nt	nt
COC(=O)CCC(=O)OC1(C)C(=O)C=C2C=C3CCCN3C=C2C1=O (configuration not stated)	41*	-7	0	-11	2	nt
Cc1cc(-c2ccc(S(=O)(=O)NCc3ccc(F)cc3)cc2)on1	19	-8	-1	3	19	-19
[N-]=[N+]=Nc1ccccc1C[C@]1(C(=O)N2CCCCC2)N=C(c2ccc(OCCCO)cc2)O[C@H]1c1ccccc1	nt	-7	nt	-3	nt	nt
CCn1c2ccccc2c2cc(CNCCCN3CCOCC3)ccc21	0	45	0	23	1	47*
C[C@@H]1CN([C@H](C)CO)C(=O)Cc2cc(NC(=O)CCN3CCOCC3)ccc2O[C@H]1CN(C)Cc1ccc(Cl)c(Cl)c1	nt	19	nt	-2	-3[16.7 µM]	nt
CCOC(=O)C(C)Sc1nnc(Cc2cc(=O)[nH]c(=O)[nH]2)n1-c1ccc(OCC)cc1 (configuration not stated)	-4	-17	0	-3	0	-21
CC(C)CN1CCC(=O)N([C@H](CSc2ccc(Br)cc2)Cc2ccccc2)CC1	24*	-65	-5	-7	0	nt
COc1ccc(-c2cccc(C3CC=CC4C3C(=O)N(Cc3ccccc3)C4c3ccc(C(F)(F)F)cc3)c2)cc1 (configuration not stated)	3	-2	-4	-2	8	nt
Cn1cc(C(=O)N/N=C/C(Br)=C/c2ccccc2)ccc1=O	-12	-9	25*	nt	nt	-11
CCCC(=O)NC(=S)Nc1ccc(S(=O)(=O)Nc2ccc(OCC)cc2)cc1	2	nt	0	-2	181*	-16
O=C(/C=C/c1cccc(Br)c1)OCC(=O)N1CCN(c2ccccc2)CC1	27*	-10	2	11	-5	nt
COC(=O)CCCCC1SCC2NC(=O)NC21O (configuration not stated)	27*	-34	1	nt	nt	-5
COc1ccc(NS(=O)(=O)c2cc(NC(=O)c3ccc(F)cc3)ccc2OC)cc1	2	nt	-5	-5	108*	-9
COc1ccc(-c2n[nH]c3c2CN(C(=O)c2ccc(OC)c(OC)c2)CC3)cc1	10	0	39*	-4	20	-41
SMILES	CendR NRP1 mod	RAD52 inh	Glyco luc inh	RAD54 branch	miR122 inh	DNA FID counter
O=C(OCc1cc2ccccc2[nH]c1=O)c1ccncc1	32*	nt	0	nt	-4	-6
COc1ccc2c3c([nH]c2c1)[C@H](CO)N(C(=O)C1CC1)CC31CN(Cc2nccs2)C1	nt	0	nt	nt	nt	nt
COC(=O)C[C@@H]1C=C[C@@H](NC(=O)Nc2ccc(C(F)(F)F)cc2)[C@@H](CO)O1	nt	-2	nt	-5	nt	nt
Cc1ccc(C)c(N2CCN(CCCNC(=O)Cn3cccc3C(=O)c3ccccc3C)CC2)c1	5	26	-7	nt	nt	38*
O=C(NCC1CC1)[C@@H]1[C@@H](CO)[C@@H]2Cn3c(ccc(-c4ccccc4)c3=O)[C@@H]2N1Cc1cocn1	nt	-1	nt	4	-3[16.7 µM]	nt
COc1ccc(OC)c(S(=O)(=O)N(C)CC(=O)N2CCN(c3ccc(F)cc3)CC2)c1	5	nt	3	6	2	-31
C[C@@H]1CN([C@H](C)CO)C(=O)c2ccccc2-c2ccccc2CO[C@H]1CN(C)C(=O)Nc1ccccc1	nt	-2	nt	8	nt	nt
COCCCNc1nc2cc(OC)c(OC)cc2c2nc(-c3ccccc3)nn12	-2	-2	0	39	nt	-24
CCC(=O)N1C[C@H](C)[C@@H](OC)CN(C)C(=O)c2cc(NC(=O)c3ccc(F)cc3)ccc2OC[C@@H]1C	nt	13	nt	-5	-2[16.7 µM]	nt
CCN1CCN(Cc2ccc(NC(=O)c3ccc(C)c(NC(=O)C4=NN(c5ccccc5)C(=O)C4)c3)cc2C(F)(F)F)CC1	-10	5	-4	-7	0	nt
COc1ccccc1S(=O)(=O)N[C@H]1CC[C@@H](CCNC(=O)C2CCCCC2)O[C@H]1CO	nt	-8	nt	-3	nt	nt
CCS(=O)(=O)N1CCC2(CC1)CN(S(=O)(=O)c1cccc(OC)c1)[C@H](CO)c1[nH]c3cc(OC)ccc3c12	nt	1	nt	nt	nt	nt
COc1ccc(NC(=O)N(C)C[C@@H]2OCCCC[C@@H](C)Oc3ccc(NS(=O)(=O)c4ccccc4)cc3C(=O)N([C@H](C)CO)C[C@@H]2C)cc1	nt	85*	nt	3	4[16.7 µM]	nt
CN1CCN(C2Cc3ccccc3Sc3cc(C(F)(F)F)ccc32)CC1 (configuration not stated)	nt	36	nt	nt	nt	nt
Cc1cc(=O)oc2cc(OCC3CC(c4ccc(Cl)cc4)=NO3)ccc12 (configuration not stated)	9	nt	0	5	0	-1
COc1cccc(NC(=O)Nc2ccc(Br)cn2)c1	9	2	0	-11	5	-8
COCc1nnc(NC(=O)c2cccc(NC(=O)C(C)C)c2)s1	-9	4	1	2	-2	2
CCC(=O)N1CC(=O)N2[C@H](C1)[C@@H](c1ccc(-c3ccccc3F)cc1)[C@@H]2CO	nt	2	nt	nt	nt	nt
C[C@H]1CN([C@@H](C)CO)S(=O)(=O)c2ccc(C#CC3CC3)cc2O[C@@H]1CN(C)C(=O)c1cccc(F)c1	nt	28	nt	7	-27[16.7 µM]	nt
Cc1cc(=S)cc(C)n1CCCO	32*	nt	2	-12	-8	0
